Structures are written as SMILES. The panel holds about 83,000 compounds, 20% with a hit somewhere; the sample as a whole holds those more often.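 Percent growth is the endpoint: 0 to 100 indicates growth inhibition (40 means 60% inhibition), 0 means no net growth, and negative values indicate cell death.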 A number with no mark means an inactive call. The source made the active and inactive calls. The calls were made as follows: active = growth percent below 10; inactive = the rest.

Eight compounds from PubChem BioAssay (NCI) can be followed below.

Some test systems named below: DU-145 prostate; K-562 leukemia; MALME-3M melanoma; MDA-MB-231 breast; RXF 393 renal; SF-268 CNS; SF-295 CNS; SF-539 CNS; UACC-257 melanoma; M14 melanoma; HCT-15 colon; HT29 colon; SNB-75 CNS; SNB-19 CNS; U251 CNS; PC-3 prostate; SK-MEL-5 melanoma; UACC-62 melanoma; LOX IMVI melanoma; SK-MEL-28 melanoma.
What all share (experiment): NCI-60 one-dose screen, 48 h (100 = growth as untreated, 0 = no growth, -100 = all killed)
Settings in all cases: 10 µM unless noted

In the case of `Cc1ccc(S(=O)(=O)c2nc(-c3ccccc3)oc2Sc2nc3ccccc3s2)cc1`, the growth is 100% in the assay with DU-145 prostate; 42.9% in the assay on K-562 leukemia; 66.4% in the assay with MALME-3M melanoma; 75.3% with MDA-MB-231 breast; 77.3% in the assay on RXF 393 renal; 58.3% in the assay on SF-268 CNS. Besides, the growth in the assay on SF-295 CNS is 92.1%; in the assay on SF-539 CNS, 93.3%; in the assay with UACC-257 melanoma it was 101%; in the assay on M14 melanoma it was 13.4%; in the assay on HCT-15 colon, 44.8%; in the assay with HT29 colon it was 94.2%. The growth in the assay on SNB-75 CNS was 70.8%; with SNB-19 CNS, 100%; in the assay with U251 CNS, 90.5%; with PC-3 prostate, 97.2%; in the assay on SK-MEL-5 melanoma, 53.3%; in the assay on UACC-62 melanoma it was 80.3%. Further, the figures for the growth in the assay with LOX IMVI melanoma and in the assay on SK-MEL-28 melanoma were 24.6% and 109%, respectively.

Consider `CC(C)(C)n1cc(-c2ccnc(NCCCNS(=O)(=O)c3cccc4ccccc34)c2)c(-c2cccc(F)c2)n1`, for which the growth in the assay on DU-145 prostate is 89.4%; in the assay with K-562 leukemia, 30.8%; with MALME-3M melanoma, 113%; in the assay on MDA-MB-231 breast, 80.6%; with RXF 393 renal, 76.8%; in the assay on SF-268 CNS it was 85.2%. In addition, the growth with SF-295 CNS is 63.9%; with SF-539 CNS it was 72.4%; in the assay on UACC-257 melanoma, 94.4%; with M14 melanoma it was 73.3%; with HCT-15 colon it was 44.6%; in the assay on HT29 colon, 27.6%. Moreover, the growth with SNB-75 CNS was 67.2%; in the assay on SNB-19 CNS, 86.3%; in the assay on U251 CNS, 65%; in the assay on PC-3 prostate, 55.8%; in the assay with SK-MEL-5 melanoma, 74.5%; with UACC-62 melanoma, 80.5%. Further, the growth in the assay on LOX IMVI melanoma was 54.7%; in the assay with SK-MEL-28 melanoma, 99.9%.

Regarding `FC(F)(F)Oc1cccc(-c2cnc3ccc(-c4ccncc4)nn23)c1`, the growth with DU-145 prostate is 22.2%; in the assay with K-562 leukemia it was 31.6%; with MALME-3M melanoma, 39.2%; with MDA-MB-231 breast it was 32.9%; in the assay with RXF 393 renal, -29.6% (active); in the assay on SF-268 CNS it was 18.9%. Further, the growth with SF-295 CNS is 17.4%; in the assay on SF-539 CNS, -2.61% (active); in the assay with UACC-257 melanoma, 48.6%; with M14 melanoma, 26.8%; in the assay with HCT-15 colon it was 8.36% (active); in the assay with HT29 colon it was 14.7%. The growth was 41.6% in the assay on SNB-75 CNS; 23.5% in the assay on SNB-19 CNS; 18.7% with U251 CNS; 15.5% in the assay with PC-3 prostate; 22.6% in the assay on SK-MEL-5 melanoma; -0.898% (active) in the assay on UACC-62 melanoma. The growth was 9.23% (active) in the assay on LOX IMVI melanoma and 20% in the assay on SK-MEL-28 melanoma.

Regarding `Nc1ncnc2c1N=C(c1ccc3c(c1)OCO3)CC(c1cccc(Nc3ccnc4cc(C(F)(F)F)ccc34)c1)N2` (stereo not given), the growth in the assay on DU-145 prostate is 87.3%; in the assay with K-562 leukemia it was 21%; in the assay on MALME-3M melanoma, 84.3%; in the assay on MDA-MB-231 breast it was 88.4%; in the assay on RXF 393 renal it was 80.5%; with SF-268 CNS, 83.6%. Further, the growth in the assay on SF-295 CNS was 87.6%; with SF-539 CNS it was 98.9%; with UACC-257 melanoma, 74.9%; with M14 melanoma it was 94.2%; in the assay on HCT-15 colon, 70.8%; in the assay on HT29 colon, 69.6%. The growth was 76.9% with SNB-75 CNS; 77.3% in the assay on SNB-19 CNS; 37.4% with U251 CNS; 75.6% with PC-3 prostate; 84.6% in the assay on SK-MEL-5 melanoma; 87.1% in the assay with UACC-62 melanoma. Further, the growth was 51.8% with LOX IMVI melanoma and 101% with SK-MEL-28 melanoma.

For the compound `COc1ccc2c(c1)c(-c1nc(-c3c[nH]c4ncccc34)cs1)cn2CCCN1CCOCC1`, the growth in the assay with DU-145 prostate was 41.5%; in the assay with K-562 leukemia, -5.12% (active); in the assay with MALME-3M melanoma, 5.55% (active); with MDA-MB-231 breast, 9.85% (active); with RXF 393 renal, -9.75% (active); with SF-268 CNS, 43.9%. The growth with SF-295 CNS was -34.4% (active); in the assay with SF-539 CNS, 33.6%; with UACC-257 melanoma it was 49.9%; with M14 melanoma, 10%; with HCT-15 colon, 13.7%; in the assay on HT29 colon it was -12.9% (active). Also, the growth in the assay with SNB-75 CNS was 21.4%; in the assay with SNB-19 CNS it was 54.4%; in the assay on U251 CNS it was 16.3%; in the assay on PC-3 prostate it was 18.2%; in the assay on SK-MEL-5 melanoma, 31.6%; with UACC-62 melanoma, 44.1%. Further, the growth is 17% in the assay on LOX IMVI melanoma and -54.1% (active) in the assay on SK-MEL-28 melanoma.

Take `CCOC(=O)C(=Cc1ccc(-c2ccccc2)cc1)C(=O)OCC`: the growth was 36.6% in the assay with DU-145 prostate; 20% in the assay on K-562 leukemia; 70.6% in the assay on MALME-3M melanoma; 53.3% with MDA-MB-231 breast; 43% in the assay with RXF 393 renal; 37.5% in the assay on SF-268 CNS. For the same compound, the growth in the assay on SF-295 CNS is 52.5%; in the assay with SF-539 CNS, 21.4%; in the assay on UACC-257 melanoma, 44.4%; in the assay on M14 melanoma, 42.5%; in the assay with HCT-15 colon, 13.3%; in the assay on HT29 colon it was 4.16% (active). In addition, the growth in the assay with SNB-75 CNS was 38%; with SNB-19 CNS it was 54.9%; with U251 CNS, 21.3%; with PC-3 prostate, 31.8%; in the assay with SK-MEL-5 melanoma it was 54.8%; with UACC-62 melanoma it was 35.4%. Besides, the growth is -56.6% (active) with LOX IMVI melanoma and 31.1% with SK-MEL-28 melanoma.

On to `COc1ccc(/C=C(/c2ccccc2)[N+](=O)[O-])c(OC)c1`, for which the growth in the assay with DU-145 prostate is 38.6%; with K-562 leukemia it was 6.07% (active); in the assay on MALME-3M melanoma it was -27% (active); in the assay on MDA-MB-231 breast, 12.1%; in the assay with RXF 393 renal it was -67.8% (active); in the assay with SF-268 CNS, 14.3%. Moreover, the growth is 9.19% (active) in the assay on SF-295 CNS; -48.5% (active) in the assay with SF-539 CNS; 10.4% in the assay with UACC-257 melanoma; 5.14% (active) with M14 melanoma; -36.4% (active) with HCT-15 colon; -19.2% (active) in the assay on HT29 colon. In addition, the growth was 53.3% with SNB-75 CNS; -9.71% (active) in the assay on SNB-19 CNS; -59.8% (active) in the assay with U251 CNS; -20.6% (active) in the assay on PC-3 prostate; -25% (active) in the assay on SK-MEL-5 melanoma; -53.9% (active) in the assay on UACC-62 melanoma. The growth in the assay on LOX IMVI melanoma was -83.5% (active); in the assay on SK-MEL-28 melanoma, -25.3% (active).

As to `COC(=O)c1nc(-c2ccccc2)oc1S(=O)(=O)NCC(c1ccc(Cl)cc1)N1CCOCC1` (stereo not given), the growth with DU-145 prostate was 78.2%; in the assay with K-562 leukemia it was 13.4%; in the assay on MALME-3M melanoma, 76.9%; in the assay on MDA-MB-231 breast, 75.8%; in the assay with RXF 393 renal it was 83.6%; with SF-268 CNS, 77%. For the same compound, the growth in the assay on SF-295 CNS was 101%; in the assay with SF-539 CNS, 92.3%; with UACC-257 melanoma, 87.3%; in the assay with M14 melanoma, 35%; with HCT-15 colon it was 44.2%; in the assay on HT29 colon it was 40%. Also, the growth in the assay on SNB-75 CNS is 94.3%; with SNB-19 CNS, 89.4%; in the assay with U251 CNS, 72.8%; in the assay with PC-3 prostate, 50%; with SK-MEL-5 melanoma it was 86.4%; in the assay on UACC-62 melanoma, 80.9%. Further, the results for the growth with LOX IMVI melanoma and in the assay on SK-MEL-28 melanoma were 48.7% and 94.3%, respectively.
